Test [1] deals with Estrogen receptor beta (Homo sapiens) (UniProt Q92731). In words: ATG_hERb_XSP1: Attagene TRANS-FACTORIAL Multi-Species (XSP1) HepG2 Assay for human Estrogen Receptor (ESR2) (AID 2283788). A digest of the protocol:
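Read-out: reporter mRNA induction by RT-PCR, HpaI digestion and capillary electrophoresis fluorescence, fitted in positive direction relative to DMSO baseline. Human liver HepG2 cells expressing ERβ-Gal4 fusion, dosed 24 h, medium containing 3 nM 6-alpha-fluorotestosterone.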

Test [2] concerns the target GAL4 Transcription Factor (Internal Marker), GAL4 (gene 855828) (UniProt P04386). In words: ATG_GAL4_XSP1: Attagene TRANS-FACTORIAL Multi-Species (XSP1) HepG2 Assay for GAL4 Transcription Factor (Internal Marker) (AID 2283789). In short, it runs like this:
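HepG2 cells transiently transfected with multiplexed GAL4-UAS reporter units were exposed for 24 h with 3 nM 6-alpha-fluorotestosterone present. Reporter mRNA was quantified by RT-PCR, FAM labelling, HpaI digestion and capillary electrophoresis; background-control readout, gain-of-signal versus DMSO.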

The nature of test [3]: ATG_M_06_XSP1: Attagene TRANS-FACTORIAL Multi-Species (XSP1) HepG2 Assay for M06 Transcription Factor (Internal Marker) (AID 2283790). In short, it runs like this: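 Transfected HepG2 multi-reporter system treated 24 h in the presence of 3 nM 6-alpha-fluorotestosterone. The M06 internal marker transcript was quantified by RT-PCR with capillary electrophoresis as a background control, and gain of signal was scored versus DMSO.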

The nature of test [4]: ATG_M_61_XSP1: Attagene TRANS-FACTORIAL Multi-Species (XSP1) HepG2 Assay for M61 Transcription Factor (Internal Marker) (AID 2283797). In short, it runs like this:
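HepG2 cells transiently transfected with multiplexed GAL4-driven reporter units, dosed 24 h with 3 nM 6-alpha-fluorotestosterone present. Reporter mRNA quantified by RT-PCR, 6-FAM labelling, HpaI digestion and capillary electrophoresis; internal-marker background control, gain of signal versus DMSO.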

A short description of test [5]: ATG_M_32_XSP1: Attagene TRANS-FACTORIAL Multi-Species (XSP1) HepG2 Assay for M32 Transcription Factor (Internal Marker) (AID 2283799). In short, it runs like this: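 HepG2 cells transiently transfected with multi-species TRANS reporter units, dosed 24 h with 3 nM 6-alpha-fluorotestosterone present. Internal-marker reporter mRNA quantified by RT-PCR and capillary electrophoresis; positive-direction fit versus DMSO.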

The target in test [6] is Peroxisome proliferator-activated receptor gamma (Homo sapiens) (UniProt P37231). The test can be described thus: ATG_hPPARg_XSP1: Attagene TRANS-FACTORIAL Multi-Species (XSP1) HepG2 Assay for human Peroxisome Proliferator-activated Receptor gamma (PPARg) (AID 2283800). A digest of the protocol:
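HepG2 cells transiently transfected with GAL4-UAS reporter units carrying chimeric NR-Gal4 proteins; 3 nM 6-alpha-fluorotestosterone present. After 24 h dosing, reporter mRNA quantified by RT-PCR and capillary electrophoresis; gain of signal relative to DMSO.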

The subject of test [7] is zebrafish Peroxisome Proliferator-activated Receptor gamma (PPARg), gene 557037. In words: ATG_zfPPARg_XSP1: Attagene TRANS-FACTORIAL Multi-Species (XSP1) HepG2 Assay for zebrafish Peroxisome Proliferator-activated Receptor gamma (PPARg) (AID 2283801). In short, it runs like this:
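HepG2 cells transiently transfected with GAL4-UAS reporter units including a zebrafish PPARg–GAL4 chimera, dosed 24 h with 3 nM 6-alpha-fluorotestosterone present. Reporter mRNA quantified by RT-PCR, FAM labelling, HpaI digestion and capillary electrophoresis; induction versus DMSO.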

Each structure is given as a SMILES string. Records with an inconclusive call do not appear. Active and inactive are the calls of the source. The calls were made as follows: active = hit-call score of the fitted dose curve at least 0.9, where 1 is the maximum; inconclusive = response in the unintended direction; inactive = score below 0.9.

Sequence of Estrogen receptor beta (Homo sapiens) (Q92731 whole entry, looked up, the tested form may be a part): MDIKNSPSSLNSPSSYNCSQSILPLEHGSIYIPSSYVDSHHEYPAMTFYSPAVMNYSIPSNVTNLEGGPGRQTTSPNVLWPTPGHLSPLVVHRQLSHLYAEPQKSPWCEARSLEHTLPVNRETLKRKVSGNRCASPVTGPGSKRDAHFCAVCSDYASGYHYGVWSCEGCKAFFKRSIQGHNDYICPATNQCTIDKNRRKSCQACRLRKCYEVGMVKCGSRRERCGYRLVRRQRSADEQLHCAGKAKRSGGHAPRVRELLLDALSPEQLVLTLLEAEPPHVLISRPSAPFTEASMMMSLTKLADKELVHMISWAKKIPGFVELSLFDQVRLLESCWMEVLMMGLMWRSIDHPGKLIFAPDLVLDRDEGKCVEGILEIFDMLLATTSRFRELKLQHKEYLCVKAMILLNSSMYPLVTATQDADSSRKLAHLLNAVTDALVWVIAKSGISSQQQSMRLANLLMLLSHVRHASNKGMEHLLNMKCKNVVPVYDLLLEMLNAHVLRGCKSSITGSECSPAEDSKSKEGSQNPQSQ
Sequence of Peroxisome proliferator-activated receptor gamma (Homo sapiens) (P37231 whole entry, looked up, the tested form may be a part): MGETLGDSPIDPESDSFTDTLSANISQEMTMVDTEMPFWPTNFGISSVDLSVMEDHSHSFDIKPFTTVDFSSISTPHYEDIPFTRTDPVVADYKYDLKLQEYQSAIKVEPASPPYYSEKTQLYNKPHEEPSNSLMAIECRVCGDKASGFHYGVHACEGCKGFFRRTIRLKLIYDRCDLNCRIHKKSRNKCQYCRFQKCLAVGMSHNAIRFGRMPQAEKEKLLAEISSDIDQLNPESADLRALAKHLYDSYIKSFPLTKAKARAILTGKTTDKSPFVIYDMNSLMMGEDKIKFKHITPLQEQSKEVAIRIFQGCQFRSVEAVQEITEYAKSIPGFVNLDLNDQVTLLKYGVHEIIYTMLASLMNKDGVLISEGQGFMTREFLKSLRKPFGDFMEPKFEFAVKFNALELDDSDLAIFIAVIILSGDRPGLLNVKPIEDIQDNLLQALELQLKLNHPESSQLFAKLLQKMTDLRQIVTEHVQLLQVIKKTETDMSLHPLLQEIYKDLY
Sequence of GAL4 Transcription Factor (Internal Marker), GAL4 (gene 855828) (P04386 whole entry, looked up, the tested form may be a part): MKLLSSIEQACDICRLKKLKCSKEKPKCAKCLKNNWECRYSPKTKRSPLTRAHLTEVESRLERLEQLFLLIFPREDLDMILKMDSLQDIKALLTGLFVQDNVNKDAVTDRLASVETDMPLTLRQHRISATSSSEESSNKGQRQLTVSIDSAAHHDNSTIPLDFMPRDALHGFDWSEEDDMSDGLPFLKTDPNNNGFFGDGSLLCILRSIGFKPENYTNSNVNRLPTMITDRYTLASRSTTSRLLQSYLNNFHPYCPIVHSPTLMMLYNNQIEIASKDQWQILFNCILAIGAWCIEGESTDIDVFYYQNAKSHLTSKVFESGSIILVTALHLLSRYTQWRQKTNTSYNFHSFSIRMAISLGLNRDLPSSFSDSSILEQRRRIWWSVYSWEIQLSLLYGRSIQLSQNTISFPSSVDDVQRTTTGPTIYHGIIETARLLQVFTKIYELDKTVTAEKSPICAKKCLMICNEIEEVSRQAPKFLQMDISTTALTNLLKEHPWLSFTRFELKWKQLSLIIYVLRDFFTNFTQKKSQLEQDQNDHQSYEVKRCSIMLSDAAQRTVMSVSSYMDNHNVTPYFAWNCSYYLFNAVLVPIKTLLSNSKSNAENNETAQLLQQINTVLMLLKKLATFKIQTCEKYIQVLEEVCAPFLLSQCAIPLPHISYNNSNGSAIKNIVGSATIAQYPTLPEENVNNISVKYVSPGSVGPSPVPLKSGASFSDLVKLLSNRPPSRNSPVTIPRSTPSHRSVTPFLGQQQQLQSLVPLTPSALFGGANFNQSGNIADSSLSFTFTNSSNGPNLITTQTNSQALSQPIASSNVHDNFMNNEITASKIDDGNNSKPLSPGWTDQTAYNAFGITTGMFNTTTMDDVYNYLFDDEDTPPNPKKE

In the case of `O=P(OC(CCl)CCl)(OC(CCl)CCl)OC(CCl)CCl`, the concentration at half-maximal activity (AC50) is 26 µM (active) in test [1] and 78.6 µM (active) in test [7]. Further, the molecule was classed as inactive in test [2], in test [3], in test [4], in test [5] and in test [6].

The AC50 is the midpoint of the concentration-response curve, whichever way the signal moves.

For the origin of these results see PubChem BioAssay (EPA / NIEHS).
